NS1 inh = qHTS Assay for Inhibitors of Influenza NS1 Protein Function; 270,000 tested, 0.4% active; Potency, µM (series often up to 46.1 µM), for inactives: at the highest dose activity, positive = more growth; calls by dose curve; further: potency means the concentration at half of the fitted maximal effect; actives are rising curves; nearly all actives have a fitted effect of over 50% in size
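Read-out: OD600 growth recovery of NS1-expressing budding yeast. Cells grown overnight at 30C in -URA glucose medium, washed, resuspended and diluted 1:100 in 2% galactose assay medium, pH 6.0. Same strain lacking NS1 served as positive control.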
Pf growth 96h = Primary qHTS for delayed death inhibitors of the malarial parasite plastid, 96 hour incubation. 320,000 tested, 6.9% active. P. falciparum luciferase reporter growth, 96 h. Potency, µM (doses to about 28.7 µM), for the others: top-dose activity change, negative = inhibition, most hits filed as inhibitors; further: potency means the concentration at half of the fitted maximal effect; on the % scale 0 is the no-effect control and ±100 the full control effect
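P. falciparum expressing integrated firefly luciferase grown in erythrocytes (2% hematocrit, 0.05% parasitemia final) with compounds for 96 hours at 37 C, 5% CO2. Growth inhibition read as loss of luminescence after adding luciferase detection reagent.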
Cycloheximide cs = Cycloheximide Counterscreen for Small Molecule Inhibitors of Shiga Toxin; AID 2314, 2010; max response, %; 300,000 tested, 12% active; cell reporter, cycloheximide protein synthesis inhibition counterscreen; in the data active means max response mostly above about 13%, no sharp cut-off; inactive means mostly below about 14%; further: read at 38.3 µM for the half of the compounds with a filed dose; 0% is about no effect
Shiga toxin inh = A qHTS for Small Molecule Inhibitors of Shiga Toxin; inhibition, % at 38.7 µM; AID 2315, 2010; 290,000 tested, 9.2% active; Vero cells, Shiga toxin protein synthesis inhibition reporter; in the data active means inhibition mostly above about 28%, no sharp cut-off; inactive means mostly below about 43%; further: 0% is about no effect
Sm TGR inh = qHTS Assay for the Inhibitors of Schistosoma Mansoni Peroxiredoxins; Schistosoma mansoni thioredoxin glutathione reductase (TGR), Q962Y6; purified TGR, DTNB reduction, TNB absorbance 405 nm; Potency, µM (titrated, usually from 114 µM), without a hit: at the highest dose activity change, negative = inhibition, most hits filed as inhibitors; 360,000 tested, 3% active; further: potency means the concentration at half of the fitted maximal effect; on the % scale 0 is the no-effect control and ±100 the full control effect; nearly all actives have a fitted effect of over 60% in size
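First, TGR (20 nM dispensed) and NADPH were mixed with compound. Second, a 15 min room-temperature incubation followed. Third, further NADPH and then DTNB were added to start the reaction. Finally, TNB absorbance was monitored kinetically.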
Pf growth 48h = Primary qHTS for delayed death inhibitors of the malarial parasite plastid, 48 hour incubation; P. falciparum luciferase growth in erythrocytes, 48 h; Potency, µM (top dose mostly 28.7 µM), inactives show top-dose activity change, negative = inhibition, usual class: inhibitors; 310,000 tested, 5.9% active; further: potency means the concentration at half of the fitted maximal effect; on the % scale 0 is the no-effect control and ±100 the full control effect
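Erythrocytes infected with P. falciparum carrying an integrated firefly luciferase reporter (2% hematocrit, 0.1% parasitemia final) were exposed to compounds in RPMI 1640 with 0.5% Albumax at 37 C, 5% CO2. Growth inhibition was scored as reduced luminescence.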
Active calls of the source: *; ? = inconclusive; nt = no result shown; [ ] = dose if it differs, or a comment. In the library only some 21% were active in any assay of this set; here they are far more common. Unless noted, the call rests on the fitted dose curve; in most records, active means well fitted curve in the direction sought with a large enough effect; inconclusive means small, poorly fitted or top-dose-only effect, or another doubt; inactive means no such curve, though single readings can be large; an effect the other way counts as inactive or inconclusive.

SMILES | NS1 inh | Pf growth 96h | Cycloheximide cs | Shiga toxin inh | Sm TGR inh | Pf growth 48h
O=[N+]([O-])c1nn(-c2ccc3c(c2)OCCO3)n(O)c1=NCCC1=CCCCC1 | -4% | ? | 25* | 49 | 25µM* | -12%
COc1ccc2cc(C3CC(c4ccco4)=NN3S(C)(=O)=O)c(Cl)nc2c1 (centres undefined) | 1% | ? | 2 | 1 | 6.3µM* | -27%
O=C(COC(=O)c1ccc(F)cc1F)NCCNC(=O)COC(=O)c1ccc(F)cc1F | 3% | 35% | 1 | -29 | 6% | 6%
CC(C)(C)c1ccc(-c2nnc(N)o2)cc1 | -1% | 99% | 37* | 67* | 1% | 13%
COc1ccc(C(=O)/C(C#N)=N/Nc2ccccc2[N+](=O)[O-])cc1 | 4% | 8% | -1 | 7 | 4% | 26%
CCN1CCC(N(Cc2cccc(OC)c2)C(=O)Nc2cccc(C(F)(F)F)c2)CC1 | nt | nt | nt | nt | 1% | nt
Cc1cccc(N=C2N=C(N)c3ccccc32)c1 | -21% | 21% | -2 | -13 | -2% | 14%
O=[N+]([O-])c1ccc(NCCNCCOc2nonc2-c2ccccc2)c([N+](=O)[O-])c1 | nt | ? | 3 | -6 | -14% | 8%
CCOC(=O)C(/C(C)=N/NC(=O)C1CC1c1ccccc1)C(C)C (centres undefined) | 7% | 51% | 4 | -5 | -9% | -27%
CCN(C(=O)c1ccc(C(C)(C)C)cc1)c1nnc(Cn2nnc3ccccc32)s1 | -5% | 120% | -2 | -16 | 7% | 10µM*
N#Cc1cccc(NC(=O)Cn2cnc(S(=O)(=O)N3CCOCC3)c2)c1 | 23% | -11% | 1 | -8 | -18% | 17%
CC(=O)N1CCc2c(sc(NC(=O)c3ccc4c(c3)OCCO4)c2C#N)C1 | -37% | -22% | 13* | 13 | -2% | ?
Oc1ccccc1-c1cc(C(F)(F)F)[nH]n1 | -128% | 9.3µM* | 10 | -6 | -10% | ?
Cc1ccc(NC(=O)CCSc2nc(-c3ccco3)cc(C(F)(F)F)n2)cc1F | nt | nt | nt | nt | 21% | nt
CN(C)c1oc(/C=C/c2ccc(F)cc2)nc1C#N | nt | nt | nt | nt | -2% | nt
Cc1nc(Nc2ccccc2)sc1C(=O)Nc1ccccc1 | -3% | ? | 39* | 59* | -1% | ?
O=C(/C=C/c1cccc([N+](=O)[O-])c1)N1CCN(S(=O)(=O)c2cccs2)CC1 | 3% | ? | -4 | -7 | -1% | -6%
COC(=O)c1ccc(CO/N=C/c2ccc(OC)cc2)o1 | nt | 95% | 53* | 58* | 7% | 146%
Fc1ccc(N/N=C/c2cccnc2)c(F)c1 | nt | -18% | 31* | 73* | 8% | 13%
CC(C)/C=C/CN1CCCC(N2CCN(c3cccc(Cl)c3)CC2)C1 (centres undefined) | -8% | 78% | 3 | -3 | -1% | ?
CCOc1ccc(NC2=C(OC)C(=O)c3ccccc3C2=O)cc1 | -10% | 1.2µM* | 20* | 61* | -5% | 1.2µM*
O=C(C1COc2ccccc2O1)N1CCN(c2nc3c(F)cc(F)cc3s2)CC1 (centres undefined) | nt | 4% | nt | nt | -3% | 3%
Nc1nc(SCC(=O)Nc2ccc([N+](=O)[O-])cc2)n[nH]1 | 3% | -7% | -3 | -8 | nt | 11%
CCc1ccc(CN(Cc2cccnc2)C(=O)/C=C/c2ccc(OC)cc2)cc1 | 11% | ? | 25* | 34* | 2% | 8.3µM*
N#C/C(=C\c1c(Cl)cccc1Cl)c1nc2ccccc2[nH]1 | -88% | 8.3µM* | 14* | 36 | -5% | 8.3µM*
SMILES | NS1 inh | Pf growth 96h | Cycloheximide cs | Shiga toxin inh | Sm TGR inh | Pf growth 48h
CSCCC(NS(=O)(=O)c1ccccc1)C(=O)OC(C)C(=O)Nc1ccc(Cl)cn1 (centres undefined) | nt | -21% | nt | nt | -2% | 8%
O=S(=O)(c1cccc(Br)c1)N1CCN(c2ccnc3cc(Cl)ccc23)CC1 | -93% | 1.9µM* | -1 | 17 | -1% | 3.7µM*
Cc1ccc(C(=O)N2CCN(c3ccc(NC(=O)Cc4ccccc4)cc3)CC2)cc1 | 13% | 61% | 20 | 12 | -9% | ?
Cc1ccc(NC(=O)CC(=O)Nc2ccc(C)c(C)c2)cc1C | -7% | 6% | -6 | -8 | -1% | 26%
Cc1c2oc3c(C)ccc(C(=O)N[C@@H]4C(=O)N[C@H](C(C)C)C(=O)N5CCC[C@H]5C(=O)N(C)CC(=O)N(C)[C@@H](C(C)C)C(=O)O[C@@H]4C)c3nc-2c(C(=O)N[C@@H]2C(=O)N[C@H](C(C)C)C(=O)N3CCC[C@H]3C(=O)N(C)CC(=O)N(C)[C@@H](C(C)C)C(=O)O[C@@H]2C)c(N)c1=O | nt | 0.0024µM* | 1 | -6 | nt | 0.0048µM*
COc1cc(C=O)ccc1OCCCCOc1ccccc1[N+](=O)[O-] | -21% | 2% | 15* | 35* | -11% | 16%
COc1ccc2c(c1)c(=O)c(S(=O)(=O)c1ccc(F)cc1)cn2Cc1ccccc1Cl | nt | nt | nt | nt | 0% | nt
O=C(c1ccc(Cl)c(S(=O)(=O)N2CCOCC2)c1)N1CCN(c2ccccn2)CC1 | nt | 12µM* | nt | nt | -1% | 12µM*
Cc1cc(NC(=O)c2c(F)c(F)c(F)c(F)c2F)no1 | -2% | ? | 1 | -14 | -2% | ?
Cn1c(SCc2nc(-c3ccc(Cl)cc3)no2)nnc1-c1ccccc1 | -63% | 0% | -1 | -7 | 0% | nt
S=C(Nc1ccc(Cl)cc1)NN1CCOCC1 | 7% | ? | -3 | -18 | ? | -24%
CNc1ccc(Br)cc(C(=O)/C=C/c2ccc(OC)cc2OC)c1=O | ? | ? | 65* | 80* | ? | ?
O=C1c2ccccc2C(=O)N1CC1c2ccccc2CCN1C(=O)C1CCCCC1 (centres undefined) | 1% | 12µM* | 2 | 2 | 6% | nt
Cc1cccc(CN2C(=O)NC(c3ccccc3)(c3ccccc3)C2=O)c1 | -30% | ? | -1 | -3 | -11% | 10µM*
CCCN(CCC)S(=O)(=O)c1ccc(C(=O)NCc2n[nH]c(=S)n2-c2ccc(Cl)c(Cl)c2)cc1 | nt | -25% | -2 | -7 | -4% | ?
O=C(NCc1ccccc1)c1nn(-c2ccccc2)nc1CO | nt | nt | nt | nt | 7% | nt
Cn1c(=O)c2c(nc(CN3CCN(Cc4ccccc4)CC3)n2Cc2cccc(Cl)c2)n(C)c1=O | -8% | 1.2µM* | -2 | -12 | -1% | 2.1µM*
Cc1ccc(NC(c2cccc(Cl)c2)c2nnc(-c3ccccc3)o2)cc1F (centres undefined) | nt | nt | nt | nt | -9% | nt
CCCCN1C(=O)C2ON(c3ccccc3C)C(c3ccco3)C2C1=O (centres undefined) | -64% | 85% | -1 | 6 | -34% | 13µM*
CC(=O)c1ccc(NC(=S)NCCc2ccc(S(N)(=O)=O)cc2)cc1 | nt | -8% | 32* | 99* | 40µM* | 30%

Compound activity (PubChem)
